Assay outcomes: PubChem, National Center for Advancing Translational Sciences (NCATS)
This is a sample that favours compounds with a hit; in the whole collection about 9.2% have one here.
SMN2 splice up: qHTS Assay for Enhancers of SMN2 Splice Variant Expression | 2.8% of 210,000 active | Potency, µM (highest dose often 46.1 µM), for inactives: at the highest dose activity change, positive = activation, usual class: activators | HEK293 SMN2-luciferase splicing reporter, luminescence, 30-36 h; note: % of control where 0% means no effect; nearly all actives have a fitted effect of over 55% in size
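HEK293 cells carry an SMN2 […]–luciferase reporter in which exon 7 inclusion puts luciferase in frame. Cells were plated 10-12 h before compound addition, then incubated 30-36 h at 37C. ONE-Glo luminescence was read; sodium butyrate at 4.5 mM final served as control.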
FLuc modulator: qHTS profiling assay for firefly luciferase inhibitor/activator using purifed enzyme and Km concentrations of substrates (counterscreen for miR-21 project). Luciferin 4-monooxygenase (Photinus pyralis), P08659. purified FLuc, Km substrates, luminescence inhibition. Potency, µM (titrated, usually from 57.5 µM), for inactives: at the highest dose activity change, negative = inhibition, usual class: inhibitors. 6.9% of 360,000 active. AID 588342, 2011;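 note: plate controls were vehicle for no effect and reference inhibitor for full effect; nearly all actives have a fitted effect of over 55% in size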
Target sequence (P08659 whole entry, looked up): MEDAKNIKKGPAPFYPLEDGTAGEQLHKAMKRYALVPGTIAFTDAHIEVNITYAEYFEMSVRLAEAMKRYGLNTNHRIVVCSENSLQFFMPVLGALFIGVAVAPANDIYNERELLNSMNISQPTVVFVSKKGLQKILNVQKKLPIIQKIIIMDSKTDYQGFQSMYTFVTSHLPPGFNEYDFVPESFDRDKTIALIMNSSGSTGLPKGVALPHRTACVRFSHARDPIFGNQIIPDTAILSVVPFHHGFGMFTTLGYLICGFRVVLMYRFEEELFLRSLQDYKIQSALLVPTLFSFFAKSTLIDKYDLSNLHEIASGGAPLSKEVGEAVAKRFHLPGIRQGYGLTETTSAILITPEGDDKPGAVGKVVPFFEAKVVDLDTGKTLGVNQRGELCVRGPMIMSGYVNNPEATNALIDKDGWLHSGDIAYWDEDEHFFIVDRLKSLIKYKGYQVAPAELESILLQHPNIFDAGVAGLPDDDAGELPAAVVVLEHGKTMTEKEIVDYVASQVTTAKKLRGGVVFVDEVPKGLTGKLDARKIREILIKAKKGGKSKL
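Purified P. pyralis luciferase, 10 nM final, with Km-level 10 uM D-luciferin and 10 uM ATP in 50 mM Tris acetate pH 7.5, 10 mM Mg acetate, 0.01% Tween-20, 0.05% BSA; 6-point qHTS titration about 60 µM downward; luminescence read.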
ELG1 genotox: qHTS screen for small molecules that induce genotoxicity in human embryonic kidney (HEK293T) cells expressing luciferase-tagged ELG1; HEK293T ELG1-luciferase reporter, luminescence, 16 h; AID 504466, 2011; Potency, µM (top dose mostly 46 µM), inactives show at the highest dose activity change, positive = activation, most hits filed as activators; 1.3% of 330,000 active; note: % of control where 0% means no effect; nearly all actives have a fitted effect of over 60% in size
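Luminescence read-out: rising ELG1-luciferase signal, reflecting elevated ELG1 protein under genetic stress, flags genotoxic compounds. Cells were treated for 16 hr at 37 °C before ONE-Glo detection.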
NPC1 prom act: qHTS Assay for NPC1 Promoter Activators; Potency, µM (series often up to 9.22 µM), for the others: top-dose activation, hits mostly activators; 2.4% of 320,000 active; AID 485313, 2010; Huh7 NPC1 promoter luciferase reporter, 24 h; note: % of control where 0% means no effect; nearly all actives have a fitted effect of over 60% in size
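Luminescence from an NPC1 promoter-driven luciferase reporter in stably transfected Huh7 cells was measured after 24 h compound treatment at 37 °C, followed by 10 min ambient incubation with luciferase detection reagent.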
ELG1 DNA repair: qHTS screen for small molecules that inhibit ELG1-dependent DNA repair in human embryonic kidney (HEK293T) cells expressing luciferase-tagged ELG1 | 2.3% of 330,000 active | HEK293T ELG1-luciferase reporter, luminescence, 16 h; DNA damage induced by 5-fluorouridine | Potency, µM (highest dose often 46.1 µM), without a hit: at the top dose activity change, negative = inhibition, actives largely listed as inhibitors; note: % is set by controls: 0 for no effect and ±100 for the full control effect; nearly all actives have a fitted effect of over 55% in size
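Quantitative HTS, concentration-response format. 2,000 cells/well co-treated with 5-fluorouridine and compound, 16 hr in 5% CO2 at 37 °C; ONE-Glo luminescence read after 30 min.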
Rab9 prom act: qHTS Assay for Rab9 Promoter Activators | 2.8% of 320,000 active | AID 485297, 2010 | Huh7 Rab9 promoter-luciferase reporter, luminescence, 24 h | Potency, µM (doses to about 9.22 µM), for the others: top-dose activation, negative = inhibition, most hits filed as activators; note: % of control where 0% means no effect; nearly all actives have a fitted effect of over 60% in size
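Rab9 promoter-driven luciferase in stably transfected Huh7 cells; 1500 cells/well rested 2 h, exposed to compound in DMSO for 24 h at 37 °C, 5% CO2. Luminescence read 10 min after adding luciferase reagent at ambient temperature.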
An asterisk follows results filed as active; ? = inconclusive; / = no result shown; [ ] = remark or other dose. Calls come from the whole dose curve; as a rule, active = well fitted curve in the direction sought with a large enough effect; inconclusive = small, poorly fitted or top-dose-only effect, or another doubt; inactive = no such curve, though single readings can be large; an effect the other way counts as inactive or inconclusive. Potency is the fitted concentration of half-maximal effect.

SMILES	SMN2 splice up	FLuc modulator	ELG1 genotox	NPC1 prom act	ELG1 DNA repair	Rab9 prom act
O=C(Nc1ccccc1)Nc1ccc2snnc2c1	11µM*	11µM*	-2%	?	?	?
O=C(Nc1cccc(Cl)c1Cl)c1ccc2c(c1)N(Cc1cccc(Cl)c1)C(=O)c1ccccc1S2(=O)=O	/	-1%	/	/	/	/
COc1ccc(CN=C2NN=C(c3ccc(Cl)cc3)CS2)cc1	20µM*	7.6µM*	?	3.5µM*	?	3.5µM*
Cc1ccc(C(=O)COC(=O)COc2ccccc2O)cc1C	/	/	1%	/	?	/
Cc1noc(C)c1C(=O)Nc1nc2ccc(Cl)cc2s1	/	2.4µM*	?	?	?	?
Cc1nn(-c2ccccc2)c(N)c1-c1ccccc1	13µM*	13µM*	15%	?	?	3.2µM*
Cc1cccc(N(C)S(=O)(=O)c2nnc(NC(=O)C3CCCCC3)s2)c1	/	-1%	/	0%	/	-1%
Cn1c(-c2ccccn2)[n+](C)c2ccccc21	/	-2%	1%	-11%	9%	1%
O/N=C/c1ccccc1OCc1ccc(Cl)cc1	-6%	17µM*	15%	?	?	?
CCOc1ccccc1-c1noc(CSc2nnc(-c3ccccc3)n2-c2ccc(OC)cc2)n1	-11%	1%	/	/	/	/
Cc1ccc(C)c(OCC(=O)O/N=C(\N)c2ccccn2)c1	?	17µM*	?	3.2µM*	?	?
COc1ccc(-c2cc(=O)n(-c3ccc([N+](=O)[O-])cc3)[nH]2)cc1	9%	21µM*	1%	-1%	?	-5%
CN(C)c1ccc(/C=C/c2nc3ccccc3s2)cc1	-79%	0.11µM*	-4%	0%	-26%	?
CS(=O)(=O)N1CCN(c2ccc(NC(=O)c3ccc(-c4ccc(Cl)cc4)o3)cc2)CC1	-12%	0%	12%	-6%	?	-12%
COc1ccccc1Nc1c2c(nc3ccccc13)CCC2	/	6%	-6%	-26%	?	-25%
Cc1cccc(N2CCN(C(=O)COc3ccc4c(C)cc(=O)oc4c3C)CC2)c1C	/	-1%	-5%	-3%	26µM*	-8%
COc1cc(CC(=O)Nc2ccc(N3CCOCC3)cc2)cc(OC)c1OC	1%	-5%	-2%	5%	-7%	-4%
COCCSc1ccccc1C(=O)N1CCC(Cc2ccccc2)CC1	-17%	0%	-12%	3%	23µM*	-3%
Cc1nc2ccccc2c(=O)n1/N=C/c1ccccc1	4%	?	2%	3%	?	4%
Cc1cccc(-n2c3nc(=O)[nH]c(=O)c-3cc3ccc(Cl)cc32)c1C	-11%	-7%	/	/	/	/
CC(C)(C)C(=O)NCCCc1nc2ccccc2n1CCCOc1ccc(Cl)cc1	-37%	1%	-18%	-1%	23µM*	-8%
CC1CCN(c2ncnc3c2cnn3-c2ccc(F)cc2)CC1	/	3µM*	/	/	/	/
CCOC(=O)c1oc2cc(O)c(CC)cc2c(=O)c1-c1cscn1	14%	-19%	2%	1%	4%	-6%
O=S(=O)(c1ccccc1F)N1CCN(c2nc(-c3cccnc3)nc3ccccc23)CC1	/	5%	-5%	-7%	18µM*	-5%
CCCn1cc(SCC(=O)Nc2nnc(C)s2)c2ccccc21	12%	4%	8%	-6%	-13%	-6%
SMILES	SMN2 splice up	FLuc modulator	ELG1 genotox	NPC1 prom act	ELG1 DNA repair	Rab9 prom act
CCc1nnc(NS(=O)(=O)c2ccc(N/C=C\C(=O)c3ccc(C)cc3)cc2)s1	23%	19µM*	8%	0%	?	-7%
CCOc1ccc(NC(=O)c2ccccc2O)cc1	3.2µM*	0.54µM*	?	1.4µM*	?	1.6µM*
COC(=O)c1ccc(C(=O)OC)c(NC2=NS(=O)(=O)c3ccccc32)c1	-6%	4%	1%	-1%	3%	1%
Fc1ccc(-c2nnc(Cc3nnc(-c4ccc(F)cc4)o3)o2)cc1	-5%	-1%	-1%	-2%	-15%	0%
Cc1cc2nc(-c3ccc(NC(=O)C(C)C)cc3)oc2cc1C	2.8µM*	0.85µM*	0.82µM*	0.45µM*	?	0.63µM*
Cc1ccc(SCc2nc(-c3ccccn3)no2)cc1	?	4%[2.3 µM]	?	?	?	?
C/C(=N\Nc1cccc([N+](=O)[O-])c1)c1ccccc1O	/	19µM*	?	2%	?	?
COc1ccccc1S(=O)(=O)Cc1ccc(C(=O)N2CCN(c3ccccc3)CC2)o1	-30%	-4%	-7%	1%	21µM*	-2%
COc1cccc(/C=C(\C#N)c2nc3ccc(C)cc3[nH]2)c1	24%	3.4µM*	/	/	/	/
COc1cc(C(=O)OCC(=O)Nc2c(F)cccc2F)cc(OC)c1C	-7%	-3%	5%	-5%	19%	4%
C/C=C\C=C\C(=O)N1CC2(CC(c3cccc(NC(=O)CC)c3)=NO2)C[C@H]1C(N)=O (stereo not given in full)	/	-11%	4%	1%	22%	-6%
CCOC(=O)c1ccc(NC(=O)CSc2nc3ncc(Br)c(C)c3[nH]2)cc1	/	-6%	/	/	/	/
O=C(Nc1nnc(-c2ccccc2)s1)c1ccc(F)cc1	?	-12%	?	?	?	1.4µM*
CNC(=O)c1ccccc1NC(=O)c1cccc(S(=O)(=O)N2CCCCC2)c1	/	0%	-7%	-3%	?	-7%
COc1ccc(CCNC(=O)c2ccccc2NC(=O)C2=C(C)OCCS2)c(OC)c1	/	?	-13%	-7%	18µM*	-3%
COc1ccccc1C(=O)NCC(=O)OCC(=O)N1CC(C)OC(C)C1 (stereo not given)	/	-3%	0%	-1%	21%	-1%
